Data reported in ChEMBL document CHEMBL3988442, “University of Dundee, Small-Polar-MMV Screening Library” (2021).
For part of these data: Potency and affinity values are given separately.

Columns and labels:
Design in all cases: scale not given: direction of the effect not stated beside the values
[1] = target: Protein translocase subunit SecA (Escherichia coli (strain K12)) (UniProt P10408); test: Assay to Identify E. coli SecA ATPase Inhibitors; type: functional; settings: 30 µM
[2] = target: T1, Ubiquitin-activating enzyme e1, putative (Leishmania donovani (strain BPK282A1)) (UniProt E9BSI1); test: Leishmania donovani Ubiquitin Activating Enzyme (LdE1); type: functional; settings: 30 µM
T1 sequence (whole entry): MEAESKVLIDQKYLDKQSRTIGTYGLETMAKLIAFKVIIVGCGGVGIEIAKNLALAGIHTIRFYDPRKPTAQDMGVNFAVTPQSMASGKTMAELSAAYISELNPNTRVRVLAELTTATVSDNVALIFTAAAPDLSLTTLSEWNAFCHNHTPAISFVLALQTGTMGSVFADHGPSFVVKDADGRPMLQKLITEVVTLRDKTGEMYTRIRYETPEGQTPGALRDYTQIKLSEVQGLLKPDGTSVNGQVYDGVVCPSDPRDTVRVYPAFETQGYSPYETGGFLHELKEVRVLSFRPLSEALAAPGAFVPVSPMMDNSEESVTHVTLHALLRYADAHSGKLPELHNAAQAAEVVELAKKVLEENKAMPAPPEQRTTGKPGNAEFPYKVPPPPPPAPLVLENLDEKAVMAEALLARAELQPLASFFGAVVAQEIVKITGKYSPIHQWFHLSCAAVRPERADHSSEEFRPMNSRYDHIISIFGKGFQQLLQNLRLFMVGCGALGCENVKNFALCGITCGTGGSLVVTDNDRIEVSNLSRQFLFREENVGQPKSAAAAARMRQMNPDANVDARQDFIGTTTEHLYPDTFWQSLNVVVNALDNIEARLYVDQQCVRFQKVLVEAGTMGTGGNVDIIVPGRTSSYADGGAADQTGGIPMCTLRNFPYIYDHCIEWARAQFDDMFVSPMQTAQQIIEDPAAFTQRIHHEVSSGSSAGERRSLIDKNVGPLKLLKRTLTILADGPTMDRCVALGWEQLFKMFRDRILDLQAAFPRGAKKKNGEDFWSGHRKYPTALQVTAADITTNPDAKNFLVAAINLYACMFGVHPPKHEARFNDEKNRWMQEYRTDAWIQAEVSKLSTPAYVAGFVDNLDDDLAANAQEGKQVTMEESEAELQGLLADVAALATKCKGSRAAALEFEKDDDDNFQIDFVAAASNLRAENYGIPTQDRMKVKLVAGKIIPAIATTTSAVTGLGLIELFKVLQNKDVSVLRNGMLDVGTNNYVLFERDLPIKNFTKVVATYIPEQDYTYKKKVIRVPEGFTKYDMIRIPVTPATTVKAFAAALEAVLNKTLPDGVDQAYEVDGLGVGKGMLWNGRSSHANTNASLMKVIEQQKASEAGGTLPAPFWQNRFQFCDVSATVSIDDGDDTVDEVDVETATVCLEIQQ

[3] = target: Sialic acid-binding Ig-like lectin 9 (Homo sapiens) (UniProt Q9Y336); test: Hs-Siglec9 ALPHAscreen SOP 20170721; settings: 10 µM
Chain of Sialic acid-binding Ig-like lectin 9 (Homo sapiens) (Q9Y336 whole entry): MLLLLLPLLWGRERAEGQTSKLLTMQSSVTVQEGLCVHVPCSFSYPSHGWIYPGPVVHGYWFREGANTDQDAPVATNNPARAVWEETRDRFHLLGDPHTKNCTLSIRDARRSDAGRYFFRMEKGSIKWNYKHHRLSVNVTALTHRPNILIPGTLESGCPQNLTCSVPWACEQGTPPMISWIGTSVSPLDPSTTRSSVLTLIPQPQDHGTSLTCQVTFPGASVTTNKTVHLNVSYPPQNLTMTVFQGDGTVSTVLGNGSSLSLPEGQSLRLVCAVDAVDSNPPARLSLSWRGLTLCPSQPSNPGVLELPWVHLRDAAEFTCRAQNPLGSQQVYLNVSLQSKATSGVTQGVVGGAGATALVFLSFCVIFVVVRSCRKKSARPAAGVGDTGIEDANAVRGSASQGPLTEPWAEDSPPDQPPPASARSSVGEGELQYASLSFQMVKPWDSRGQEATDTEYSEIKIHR

Trypanosoma cruzi = test: Trypanosoma cruzi phosphomannomutase and mannose-1-phosphate guanylyltransferase assay; type: functional; settings: 10 µM
[4] = target: T2, Arginase-2, mitochondrial (Homo sapiens) (UniProt P78540); test: in vitro enzyme assay to detect the production of urea directly proportional to the activity of Arginase II; type: functional; settings: 33.3 µM; also: in the data most compounds retested in dose-response had high values
T2 sequence (whole entry): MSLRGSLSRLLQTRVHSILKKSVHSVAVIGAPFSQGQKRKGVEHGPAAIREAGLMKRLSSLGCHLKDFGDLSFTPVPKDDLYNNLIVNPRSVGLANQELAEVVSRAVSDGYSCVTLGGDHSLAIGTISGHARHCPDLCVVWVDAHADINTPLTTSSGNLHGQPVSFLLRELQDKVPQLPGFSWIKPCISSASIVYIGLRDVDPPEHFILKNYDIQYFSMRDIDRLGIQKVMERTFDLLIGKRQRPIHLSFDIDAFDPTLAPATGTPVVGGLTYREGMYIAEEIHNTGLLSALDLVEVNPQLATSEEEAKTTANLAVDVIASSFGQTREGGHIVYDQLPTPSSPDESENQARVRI

[5] = target: T3, Proteasome subunit beta (Trypanosoma cruzi) (UniProt O96673); test: Trypanosoma cruzi proteasome chymotrypsin-like activity (TcProtChymo) assay.; also: in the data most compounds retested in dose-response had high values; type: functional; settings: 9.37 µM
T3 sequence (whole entry): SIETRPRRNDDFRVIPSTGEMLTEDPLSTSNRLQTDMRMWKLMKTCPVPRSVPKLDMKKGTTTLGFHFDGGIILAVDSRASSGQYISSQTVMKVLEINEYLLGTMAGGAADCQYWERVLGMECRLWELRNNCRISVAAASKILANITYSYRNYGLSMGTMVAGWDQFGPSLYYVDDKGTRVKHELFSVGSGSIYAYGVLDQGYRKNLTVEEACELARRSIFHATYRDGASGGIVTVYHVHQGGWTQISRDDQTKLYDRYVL

Homo sapiens = organism: Homo sapiens; test: To identify inhibition of the IFN signalling (Jak-Stat) pathway via expression of an eGFP reporter gene under the control of an IFN-stimulated response element (ISRE) containing MxA promoter.; type: functional; settings: 30 µM
[6] = target: T4, Tyrosyl-tRNA synthetase, putative (Trypanosoma cruzi (strain CL Brener)) (UniProt Q4DSP6); test: Trypanosoma cruzi tyrosyl tRNA synthetase (TcYRS) _High Tyrosine SOP; type: functional; settings: 30 µM; also: in the data most compounds retested in dose-response had high values
T4 sequence (whole entry): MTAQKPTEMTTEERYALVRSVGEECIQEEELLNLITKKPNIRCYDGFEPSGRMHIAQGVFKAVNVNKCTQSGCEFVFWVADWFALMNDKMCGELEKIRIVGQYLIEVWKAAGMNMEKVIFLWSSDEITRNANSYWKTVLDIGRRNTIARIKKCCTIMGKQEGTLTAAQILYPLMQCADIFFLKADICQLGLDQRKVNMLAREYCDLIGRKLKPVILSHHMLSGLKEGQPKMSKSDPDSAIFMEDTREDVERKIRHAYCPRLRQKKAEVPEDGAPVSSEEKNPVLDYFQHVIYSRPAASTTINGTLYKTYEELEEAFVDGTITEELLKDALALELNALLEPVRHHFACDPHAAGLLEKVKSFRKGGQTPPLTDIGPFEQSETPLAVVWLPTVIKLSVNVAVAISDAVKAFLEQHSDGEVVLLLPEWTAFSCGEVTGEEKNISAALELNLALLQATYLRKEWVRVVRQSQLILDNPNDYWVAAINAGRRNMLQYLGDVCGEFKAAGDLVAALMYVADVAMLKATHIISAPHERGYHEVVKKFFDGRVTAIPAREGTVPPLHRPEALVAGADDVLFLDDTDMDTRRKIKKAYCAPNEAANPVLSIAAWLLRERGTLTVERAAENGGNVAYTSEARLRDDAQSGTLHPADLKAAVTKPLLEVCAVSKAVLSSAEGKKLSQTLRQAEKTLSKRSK

[7] = target: T4, Tyrosyl-tRNA synthetase, putative (Trypanosoma cruzi (strain CL Brener)); test: Trypanosoma cruzi tyrosyl tRNA synthetase (TcYRS) SOP; type: functional; settings: 30 µM
[8] = target: Chromo domain-containing protein 1 (Saccharomyces cerevisiae (strain ATCC 204508 / S288c) (Baker's yeast)) (UniProt P32657); test: ScCHD-1 Enzyme Inhibition Assay; type: functional; settings: 30 µM; also: in the data most compounds retested in dose-response had high values
Chain of Chromo domain-containing protein 1 (Saccharomyces cerevisiae (strain ATCC 204508 / S288c) (Baker's yeast)) (P32657 whole entry, the tested form may be a part): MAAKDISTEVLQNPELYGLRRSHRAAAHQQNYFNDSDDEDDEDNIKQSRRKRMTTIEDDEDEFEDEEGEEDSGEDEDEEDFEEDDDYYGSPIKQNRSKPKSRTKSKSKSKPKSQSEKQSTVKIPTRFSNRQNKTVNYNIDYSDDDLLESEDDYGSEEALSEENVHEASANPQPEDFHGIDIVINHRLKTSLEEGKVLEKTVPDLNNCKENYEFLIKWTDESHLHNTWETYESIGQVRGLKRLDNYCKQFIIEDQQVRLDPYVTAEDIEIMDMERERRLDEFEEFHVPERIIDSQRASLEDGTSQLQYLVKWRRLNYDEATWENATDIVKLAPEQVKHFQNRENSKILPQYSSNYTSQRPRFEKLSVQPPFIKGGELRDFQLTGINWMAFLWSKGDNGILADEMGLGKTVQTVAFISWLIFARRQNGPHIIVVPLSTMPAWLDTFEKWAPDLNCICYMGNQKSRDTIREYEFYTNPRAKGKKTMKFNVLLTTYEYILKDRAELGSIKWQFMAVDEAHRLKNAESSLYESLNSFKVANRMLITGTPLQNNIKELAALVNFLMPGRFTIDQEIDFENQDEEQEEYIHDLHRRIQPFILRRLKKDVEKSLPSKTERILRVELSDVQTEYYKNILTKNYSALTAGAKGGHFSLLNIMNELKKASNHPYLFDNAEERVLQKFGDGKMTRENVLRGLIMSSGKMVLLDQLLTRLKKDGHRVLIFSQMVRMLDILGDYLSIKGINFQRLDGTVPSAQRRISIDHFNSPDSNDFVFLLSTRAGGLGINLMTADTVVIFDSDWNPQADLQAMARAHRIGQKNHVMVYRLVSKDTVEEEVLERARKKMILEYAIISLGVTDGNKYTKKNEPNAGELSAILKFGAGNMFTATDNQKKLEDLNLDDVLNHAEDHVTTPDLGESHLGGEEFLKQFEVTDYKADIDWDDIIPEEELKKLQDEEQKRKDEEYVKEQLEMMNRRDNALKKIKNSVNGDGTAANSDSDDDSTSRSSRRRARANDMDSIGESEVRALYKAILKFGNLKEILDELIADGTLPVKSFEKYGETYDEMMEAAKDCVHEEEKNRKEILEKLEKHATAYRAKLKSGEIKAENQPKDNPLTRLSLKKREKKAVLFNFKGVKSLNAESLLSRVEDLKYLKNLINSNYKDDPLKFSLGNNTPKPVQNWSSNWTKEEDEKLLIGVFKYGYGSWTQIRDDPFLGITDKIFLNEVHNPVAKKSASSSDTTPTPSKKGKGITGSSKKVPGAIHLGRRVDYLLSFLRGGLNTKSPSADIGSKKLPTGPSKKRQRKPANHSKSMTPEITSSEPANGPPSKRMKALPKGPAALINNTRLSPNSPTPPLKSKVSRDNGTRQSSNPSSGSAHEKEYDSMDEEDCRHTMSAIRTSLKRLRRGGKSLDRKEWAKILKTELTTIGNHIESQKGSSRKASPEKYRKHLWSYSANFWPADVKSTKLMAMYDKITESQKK

Chain of Protein translocase subunit SecA (Escherichia coli (strain K12)) (P10408 whole entry): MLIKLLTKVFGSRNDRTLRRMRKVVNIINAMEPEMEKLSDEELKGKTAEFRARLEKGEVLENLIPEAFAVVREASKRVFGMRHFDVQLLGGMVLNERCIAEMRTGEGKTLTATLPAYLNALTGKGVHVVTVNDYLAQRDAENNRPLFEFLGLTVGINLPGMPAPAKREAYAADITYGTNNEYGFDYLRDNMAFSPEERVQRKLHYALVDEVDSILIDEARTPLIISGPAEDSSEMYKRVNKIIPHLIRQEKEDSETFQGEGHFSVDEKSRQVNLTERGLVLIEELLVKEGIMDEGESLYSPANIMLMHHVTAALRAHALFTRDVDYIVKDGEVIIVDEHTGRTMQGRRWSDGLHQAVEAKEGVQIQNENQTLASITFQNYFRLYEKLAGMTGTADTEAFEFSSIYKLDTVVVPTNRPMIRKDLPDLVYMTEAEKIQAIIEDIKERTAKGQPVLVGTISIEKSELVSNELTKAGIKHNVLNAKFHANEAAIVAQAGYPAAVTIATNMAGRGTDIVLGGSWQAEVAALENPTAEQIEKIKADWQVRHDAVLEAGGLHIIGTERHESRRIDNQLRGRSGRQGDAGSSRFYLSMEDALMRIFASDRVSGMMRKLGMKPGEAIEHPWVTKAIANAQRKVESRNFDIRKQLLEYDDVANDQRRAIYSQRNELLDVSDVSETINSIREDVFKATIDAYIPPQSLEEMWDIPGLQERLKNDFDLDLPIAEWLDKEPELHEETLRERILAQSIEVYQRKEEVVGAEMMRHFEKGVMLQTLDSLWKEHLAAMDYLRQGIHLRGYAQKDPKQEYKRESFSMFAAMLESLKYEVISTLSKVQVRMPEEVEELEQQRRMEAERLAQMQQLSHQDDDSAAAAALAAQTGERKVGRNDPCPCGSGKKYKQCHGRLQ

Row | Compound | Percent Effect [1] [%] | Percent Effect [2] [%] | Percent Effect [3] [%] | Percent Effect (Trypanosoma cruzi) [%] | Percent Effect [4] [%] | Percent Effect [5] [%] | Percent Effect (Homo sapiens) [%] | Percent Effect [6] [%] | Percent Effect [7] [%] | Percent Effect [8] [%]
1 | O=C(O)c1ccc2ccc(N3CCN(CC4CC4)CC3)n2c1 | -3.4 | 14.3 | 1.31 | 3.38 | 2.74 | 9.7 | 7.8 | 18.4 | 12.5 | -4.22
2 | CCc1nnc2n1CCN(Cc1nc(-c3ccoc3)no1)C2 | -4.35 | 5.13 | 5.33 | 4.22 | 1.64 | 9.47 | -10.4 | 12 | 22.9 | -4.51
3 | O=C(NCC1COCc2c(-c3cccnc3)nnn2C1)c1cccs1 (stereo not given) | -1.54 | 9.09 | -6.14 | -8.28 | -12.2 | 13 | 4.75 | 10 | 10.3 | -4.23
4 | CCC(CC)C(=O)N1CCC2(C1)CN(c1ccccc1)C(=O)CN2C (stereo not given) | -1.78 | 3.9 | -5.2 | -8.08 | 4.86 | 14.7 | -19.6 | 5.79 | 0 | -2.51
5 | CCC1CN(C(=O)NCCOc2ccc3c(c2)OCO3)CCO1 (stereo not given) | 1.77 | 18.2 | -3.28 | -3.36 | 5.53 | 15.4 | 1.58 | 4.9 | 16.5 | -6.67
6 | CC(C)NC(=O)Nc1ccc(CNCc2cccc(OC(F)F)c2)cc1 | -3.77 | 10.4 | -3.29 | -2.98 | -10 | 24 | 25.1 | 4.9 | 7.06 | -10.9
7 | COCC1CN(Cc2ccsc2)Cc2nn(C)cc21 (stereo not given) | -4.97 | 6.49 | -3.38 | -7.11 | 2.83 | 20.9 | 13.5 | 3.68 | 0 | 2.62
8 | Cc1ncccc1O[C@H]1CCN(C(=O)Cc2cccs2)CC[C@@H]1O | -5.37 | 17.3 | 6.84 | 1.18 | -0.443 | 10.8 | 7.57 | 6.35 | 15 | -22.2
9 | c1cnn(CC2CN(Cc3noc(C4CC4)n3)CCO2)c1 (stereo not given) | -9.46 | 16 | 4.59 | 1.81 | -3.1 | 10.8 | 7.98 | 3.68 | 7.69 | -6.72
10 | N#Cc1c(C2CC2)cc(-c2ccc(O)cc2)nc1N | -6.18 | 2.7 | 3.32 | -1.46 | 4.54 | 23.6 | 48.6 | -0.532 | 7.32 | -2.85
11 | CC1CN(CC(=O)NC2CCCC2)CCN1c1ccc2nncn2n1 (stereo not given) | -1.74 | 12.8 | 1.41 | 0.0939 | 4.1 | 15.8 | 12.2 | 7.18 | 20.5 | -1.24
12 | Cc1cc(C2CCCN2Cc2cc(=O)n(C)c(=O)n2C)on1 (stereo not given) | -4.6 | 2.67 | 1.58 | 3.21 | 0.444 | 1.27 | 14.5 | 2.63 | 5.13 | -4.48
